Tgondii IFNg: inhibitors of Toxoplasma gondii growth with IFN-gamma | Toxoplasma gondii growth in IFN-gamma-treated host cells; hits give low values | activity change, negative = inhibition, % (test concentration not listed) | 3.8% of 69,000 active; in the data active = activity change below about -70%, passing the limit was not always enough;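 note: host cells are HeLa cells infected with Toxoplasma gondii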
* hit, by the source's call; ! = not active in a repeat. The full list was thinned out, with hits kept by preference.

CC1CCCCN1CCNC(=O)c1nc(-c2ccc(Cl)cc2)n2c1CCCCC2 (centres undefined) was read as Tgondii IFNg 6.3.
Screening Fc1ccc(C2=CCN(C(=S)Nc3ccccc3)CC2)cc1 returned Tgondii IFNg 96.9.
Screening COc1ccc(S(=O)(=O)Nc2ccc3c(c2)C(=O)N([C@@H](C)CO)C[C@H](C)[C@@H](CN(C)Cc2ccc(C(F)(F)F)cc2)OCCCC[C@H](C)O3)cc1 returned Tgondii IFNg -128.8*.
For COc1cccc(-n2c(=O)c(C(=O)NCCc3cccs3)c(O)c3cccnc32)c1 the results were Tgondii IFNg 30.4.
For O=C(NC1CCc2[nH]ncc2C1)c1cccc(CC2CCNCC2)c1 (centres undefined) the results were Tgondii IFNg 3.1.
`CC(=O)c1ccc(C(=O)N(CC#Cc2ccccc2)CC(C)C)s1` gave Tgondii IFNg -2.3.
Fc1cccc(CN2C[C@H](N3CCOCC3)C3OCCCC32)c1 (some centres undefined) was read as Tgondii IFNg 3.9.
Screening CCn1nc(CC(C)C)cc1C(=O)N1CCC2(CCCNC2)C1 (centres undefined) returned Tgondii IFNg -0.3.
For Cc1cccc(-c2nnc(-c3nc(N4CCCCC4C)c4ccccc4n3)o2)c1 (centres undefined) the results were Tgondii IFNg 27.4.
Screening NC(=O)c1sc(-c2ccsc2)cc1NC(=O)c1cccs1 returned Tgondii IFNg -42.3.
CCc1ccccc1S(=O)(=O)N1CCc2nc(-c3ccc(OC)cc3)sc2C1 was read as Tgondii IFNg -92.1*.
For O=C(c1cccs1)N1CCOCC2(CCC(Cn3cccn3)O2)C1 (centres undefined) the results were Tgondii IFNg -48.7.
`CC(C)N(C)CC1CCC2(CCN(c3nncs3)CC2)CO1` (centres undefined) gave Tgondii IFNg 2.9.
For Cc1cccc(Nc2nc(C(=O)Nc3cccc(Cl)c3)nc3ccccc23)c1 the results were Tgondii IFNg 30.5.
For CCCCOc1ccc(-c2nnc(-c3cccs3)n2-c2ccccc2)cc1 the results were Tgondii IFNg -80.2*.
Screening COC(=O)C1=C(C)NC(C)=C(C(=O)NCCCN2CCC(c3ccccc3)(c3ccccc3)CC2)C1c1ccc([N+](=O)[O-])cc1 (centres undefined) returned Tgondii IFNg -75.8*.
CC1CCN(S(=O)(=O)c2ccc3c(c2)CCC(=O)N3CC(=O)Nc2ccc(F)cc2)CC1 was read as Tgondii IFNg -24.4.
Screening COc1ccc(Nc2nc(-c3nnc(-c4cccc(C)c4)o3)nc3ccccc23)cc1 returned Tgondii IFNg inactive.
For CCC(=O)N1CCC2(CC1)Nc1ccc(Cl)cc1-n1cccc12 the results were Tgondii IFNg 51.0.
`CC(=O)N[C@@H]1C[C@H](Cc2ccccc2)O[C@H](c2cnc(-c3ccccn3)nc2)C1` gave Tgondii IFNg -5.7.
For CCOc1ccc(CNC(=O)CN2C(=O)CCc3cc(Br)ccc32)cc1 the results were Tgondii IFNg 19.2.
CN(Cc1cc(-c2ccncc2)no1)Cc1cc2c(cc1Cl)OCO2 was read as Tgondii IFNg -11.3.
For N#Cc1cccc(-c2ccc(C3[C@@H]4CN(C(=O)c5ccc6c(c5)OCO6)C[C@H]3N4)cc2)c1 (some centres undefined) the results were Tgondii IFNg -74.8*!.
For CCC(C)NC(=O)N1CC[C@]2(c3ccccc3)CN(CC#N)CC2C1 (some centres undefined) the results were Tgondii IFNg 0.0.
Screening COc1ccccc1-n1c(=O)n(Cc2nc(-c3ccccc3C)oc2C)c(=O)c2cccnc21 returned Tgondii IFNg 9.2.
COc1cccc(NC(=O)c2c(O)c3cccnc3[nH]c2=O)c1 was read as Tgondii IFNg 83.6.
`CCO[C@@H]1CCN(C(=O)C(C)C)[C@@H]2CCO[C@H]21` gave Tgondii IFNg 81.6.
Screening CCc1nnc(NC(=O)c2ccc(S(=O)(=O)NCC(C)C)cc2)s1 returned Tgondii IFNg -74.8*.
`CC(=O)O[C@@H]1C[C@@]2(C)C(CC[C@@H]2C(C)=O)C2CCC3=CC(=O)CC[C@]3(C)C21` (some centres undefined) gave Tgondii IFNg 13.1.
`O=C(Nc1ccc(Cl)cc1)Nc1ccno1` gave Tgondii IFNg -10.7.
CN[C@@H]1C[C@H]2O[C@@](C)([C@@H]1OC)n1c3ccccc3c3c4c(c5c6ccccc6n2c5c31)C(=O)N[C@H]4O was read as Tgondii IFNg -80.4*.
`COC(=O)c1cc(C)nc2c1c(=O)n(Cc1nc(-c3ccc(C(C)C)cc3)oc1C)c(=O)n2C` gave Tgondii IFNg 2.8.
Screening CCOc1ccc(-c2nc(CN3CCN(C(=O)Nc4ccc(F)cc4)CC3)c(C)o2)cc1 returned Tgondii IFNg -2.2.
`COc1ccc(OC[C@H]2C3CCC(C3)N2C(=O)c2cnn(C)c2)cc1` (some centres undefined) gave Tgondii IFNg 46.4.
Screening COc1ccc(-c2ccc(NC(=O)c3cccnc3)c(C)c2)c(OC)c1OC returned Tgondii IFNg -22.7.
`COC(=O)c1sccc1OC(=O)c1ccc(Cl)cc1` gave Tgondii IFNg -7.9.
CC(C)N1CCOCC2(CCCN(C(=O)c3ccc4ccccc4n3)C2)C1 (centres undefined) was read as Tgondii IFNg 10.0.
`COc1cc2ncnc(Nc3cccc(Cl)c3)c2cc1OC` gave Tgondii IFNg -69.6.
CN(C)C(=O)CC1CC2(CCN(S(=O)(=O)C3CC3)CC2)Oc2ccccc21 (centres undefined) was read as Tgondii IFNg 4.7.
For Cc1ccc(S(=O)(=O)NC(=O)c2ccccc2)cc1 the results were Tgondii IFNg -23.5.
CNC(=O)[C@H]1C[C@H]2CN(Cc3ccc(C)o3)C[C@H]1O2 was read as Tgondii IFNg -60.3.
For COc1ccc(-c2cnc(NC(=O)COc3ccc4nsnc4c3)n2C)cc1 the results were Tgondii IFNg 10.5.
Screening O=C(CCCCCCCC(=O)c1ccc(Cl)cc1)c1ccc(Cl)cc1 returned Tgondii IFNg -50.7.
Cc1oc(-c2ccc(OC(C)C)cc2)nc1CSc1nc2c(=O)[nH]cnc2n1-c1ccccc1 was read as Tgondii IFNg -68.6.
`CO[C@@H]1CN(C)C(=O)c2cc(NC(C)=O)ccc2OC[C@H](C)N(Cc2ccncc2)C[C@H]1C` gave Tgondii IFNg -65.7.
For CCCc1cc(C(=O)N2CCCC(c3[nH]c4c(C)cccc4c3-c3ccncc3)C2)no1 (centres undefined) the results were Tgondii IFNg -116.2*.
`COc1ccc(N2C(=O)CC(N3CCN(c4nc5ccccc5s4)CC3)C2=O)cc1` (centres undefined) gave Tgondii IFNg 14.8.
`CCN1c2ccc(C)cc2C(=O)NC12CCN(C(=O)c1ccc(OC)cc1)CC2` gave Tgondii IFNg 7.4.
Screening CCC(C(=O)NCCN1CCCC1)n1c2ccccc2c2cnn(C)c(=O)c21 (centres undefined) returned Tgondii IFNg 63.3.
Screening CCCC(=O)Nc1ccc2c(c1)C(=O)N(C)C[C@@H](OC)[C@H](C)CN(C(=O)c1ccccn1)[C@H](C)CO2 returned Tgondii IFNg 3.8.
Fc1ccc(-c2nc(N3CCN(c4ccccn4)CC3)ncc2-c2ncc[nH]2)cc1 was read as Tgondii IFNg -92.3*.
`CCc1ccccc1NC(=O)N1CCc2nc(-c3cccc(OC)c3)sc2C1` gave Tgondii IFNg 30.0.
COc1cc(C(=O)N2CCc3c([nH]c4ccccc34)C2c2ccccc2)cc(OC)c1OC (centres undefined) was read as Tgondii IFNg 177.2.
For COCCN1CCN(c2ccc3ccc(C(=O)NCc4cccs4)cn23)CC1 the results were Tgondii IFNg 1.4.
`Cc1cc(C(=O)N2CCC3(C2)C(=O)N(C(C)C)CCN3CC#N)n[nH]1` (centres undefined) gave Tgondii IFNg -3.7.
For CN(CCc1cn[nH]c1)C(=O)c1ccc(CC2CCCNC2)cc1 (centres undefined) the results were Tgondii IFNg -3.3.
`CCN1C(=O)CCc2cc(NS(=O)(=O)c3ccccc3C(=O)OC)ccc21` gave Tgondii IFNg 16.9.
`Cn1c(CNC(=O)c2ccc(Cl)cc2Cl)cc2ccccc21` gave Tgondii IFNg 33.9.
For Cc1oc(-c2ccccc2)nc1CN1C(=O)CSc2ccc(S(=O)(=O)N3CCCCCC3)cc21 the results were Tgondii IFNg -95.2*.

Bioassay records (PubChem BioAssay)
